The whole screen tested about 6,200 compounds, of which about 2,900 (47%) were called active. So high a share suggests a set chosen from earlier hits. This is one part of the list. Values without a mark were called inactive. Rule as the data show it: active = inhibition above about 50%; inactive = the rest.
experiment: Mycobacterium tuberculosis growth inhibition, primary screen (AID 1259343); conditions: inhibition: at 10 µM, stronger effect = higher value; outcome: 10 uM

Row | SMILES | inhibition
1 | O=C(COc1ccc(Cl)c2ccccc12)NCC(F)(F)F | 17.8%
2 | CC1(C)[C@H]2CC[C@@H](CNC(=O)c3cc(=O)n(-c4ccccc4)[nH]3)[C@@H]1C2 | 23.3%
3 | CC(C)(C)c1ccc(-c2n[nH]c(=S)o2)cc1 | 25.8%
4 | COc1ccccc1Nc1ncc([N+](=O)[O-])cc1[N+](=O)[O-] | 101% (active)
5 | COc1ccc(OCCSCc2nc3sc4c(c3c(=O)[nH]2)CCC(C)C4)cc1 (centres undefined) | 54.4% (active)
6 | COc1cccc(Nc2nc(C(N)COCc3ccccc3)cs2)n1 (centres undefined) | 64.3% (active)
7 | CCOC(=O)c1nn(-c2ccc(C)cc2)c(=O)cc1N1CCN(c2ccccc2OC)CC1 | 38.5%
8 | O=C(O)c1c[nH]c2c(ccc3ccccc32)c1=O | inactive
9 | O=C1C2=C(Nc3ccccc3S(=O)(=O)C2c2ccc(Cl)cc2)c2ccccc21 (centres undefined) | 66.7% (active)
10 | O=C(Nc1nccn1CC1CC1)c1cc(F)c(Cl)cc1Cl | 94.8% (active)
11 | O=C(CCc1ccccc1)C1CCCN(Cc2nc(CC3CC3)no2)C1 (centres undefined) | inactive
12 | C=CCOc1cccc(C2c3c(oc4ccc(C)cc4c3=O)C(=O)N2c2nccs2)c1 (centres undefined) | 1.57%
13 | O=C(NCC1(c2ccccc2)CC1)c1cc(Cl)ccc1O | 94.2% (active)
14 | Cc1ccnc(N2CCN(c3ncnc4scc(-c5ccc(F)cc5)c34)CC2)c1 | 3.93%
15 | O=C(NC(C1CC1)C1CC1)C1CC(c2ccc(Cl)s2)=NO1 (centres undefined) | -31.9%
16 | CN=c1scc(-c2ccc(F)cc2)n1N=Cc1cccc(C(F)(F)F)c1 | -44.1%
17 | COc1ccc(C(N)c2csc(Nc3cc(Oc4ccccc4)ncn3)n2)cc1 (centres undefined) | 58.8% (active)
18 | COc1ccc(N=C2SCCN2CC(=O)c2ccc(Cl)cc2)cc1 | -4.26%
19 | O=C(NCC1COc2ccccc2O1)c1ccc2c(c1)CCC2 (centres undefined) | 66.8% (active)
20 | Nc1ccc2oc(-c3cc(F)c(F)cc3Cl)nc2c1 | -28%
21 | C=Cc1ccc(Cn2c(C)c(C(=O)Nc3ccc(OC)c(OC)c3)sc2=O)cc1 | -5.14%
22 | O=S(=O)(Oc1ccc2oc3ccccc3c2c1)c1ccc2c(c1)OCCO2 | 31.3%
23 | Cn1nccc1CNC(=O)c1ccc(COc2cc(Cl)ccc2Cl)o1 | 35%
24 | Cn1c(=O)c([N+](=O)[O-])c(N2CCN(Cc3cccc4ccccc34)CC2)c2ccccc21 | 59% (active)
25 | O=C1NC(=S)SC1=Cc1ccc(F)c(F)c1 | 88.5% (active)
26 | CCc1c(C)nc(-n2nc(C)cc2NC(=O)Cc2ccc([N+](=O)[O-])cc2)[nH]c1=O | 78.5% (active)

Row | SMILES | inhibition
27 | COCc1nc(NCCC2=CCCCC2)c2cnn(C)c2n1 | -33.4%
28 | Nc1c(C(=O)CCC(=O)O)oc2ccc(Br)cc12 | 68% (active)
29 | Cc1cccc(C2(O)CCN(C(=O)CCc3ccccc3)CC2)c1C | 75.2% (active)
30 | O=C(NC1CCN(c2ccccc2C(=O)NCc2ccc(F)cc2)CC1)c1ccc(C(F)(F)F)cc1 | -29.8%
31 | Fc1cccc(-c2cnnc(N[C@@H]3C[C@H]3c3ccccc3)n2)c1 | 19.2%
32 | CCc1cc(=O)[nH]c(-n2nc(C)cc2NC(=O)c2ccc3ccccc3c2)n1 | 101% (active)
33 | CCc1nc2cc(NC(=O)CC3CCCCC3)ccc2o1 | 89.5% (active)
34 | O=S(=O)(Nc1ccc(F)c(F)c1)c1ccc(Cl)c(Cl)c1 | 17.1%
35 | O=C(Cc1cccs1)N1CCC(c2nc(-c3ccc(C(F)(F)F)cc3)no2)CC1 | 67.2% (active)
36 | C/C(=C\c1ccccc1)C1Nc2ccccc2C(=O)N1C (centres undefined) | 48.1%
37 | COC(=O)C[C@H]1C2(C)CC34OC5(C)O[C@@]6([C@H](OC)C(OC(=O)C(C)C)[C@]7(C)C(/C(=C(/OC)C(C)C)C(=O)O[C@H]7c7ccoc7)[C@@]6(O5)[C@H](OC)[C@@]3(OC)C2OC(C)=O)[C@]14C (some centres undefined) | 37.5%
38 | CCCCc1ccc(NC(=O)CNc2ccccc2C(C)=O)cc1 | 90.7% (active)
39 | COc1ccc2c(=O)c3c(oc2c1)C(=O)N(c1nccs1)C3c1ccc(C(C)(C)C)cc1 (centres undefined) | 5.45%
40 | CCc1cc2c(SCC(=O)C(C)(C)C)ncnc2s1 | -53%
41 | Clc1ccccc1C(c1ccccc1)(c1ccccc1)n1ccnc1 | 68.1% (active)
42 | Clc1ccc(-c2noc(CN3CCN(c4ncnc5ccccc45)CC3)n2)cc1 | 71.1% (active)
43 | CN=c1scc(-c2ccccc2F)n1N=Cc1ccc(SC)cc1 | -1.82%
44 | O=C(Cc1cc(-c2cc3ccccc3o2)on1)NCc1ccc(F)cc1 | 22.7%
45 | N#Cc1ccc(S(=O)(=O)N2CCC(Cc3ccc(F)cc3)CC2)cc1 | 60.9% (active)
46 | Cc1ccc(Oc2ccc3c(C4CC4)noc3n2)cc1F | 64.9% (active)
47 | O=C(O)c1oc2ccc(Cl)cc2c1-n1cccc1 | 90.5% (active)
48 | CC(C)c1ccc(NC=C2C(=O)OC(C)(C)OC2=O)cc1 | 85.2% (active)
49 | O=C(Nc1cccc2cnccc12)OCC(F)(F)F | 72.3% (active)
50 | O=[N+]([O-])c1cc(NS(=O)(=O)c2cc(Cl)cc(Cl)c2)ccc1Cl | 21.6%
51 | Cc1[nH]nc(C(=O)N(Cc2cccc(F)c2)CC2CCCO2)c1Br (centres undefined) | -6.44%
52 | CNC(=O)c1ccc(-c2cccc(-n3cccn3)c2)s1 | 91.2% (active)

Row | SMILES | inhibition
53 | CCc1c(C)nc(-n2nc(C)cc2NC(=O)c2cccc([N+](=O)[O-])c2)[nH]c1=O | 99.7% (active)
54 | O=C(CSc1ncnc2c1nnn2Cc1ccc(F)cc1)N1CCCCCC1 | -40.9%
55 | N#Cc1nc(-c2ccc(Cl)cc2)oc1NC1CC1 | 26.7%
56 | COCc1ccc(C(=O)N2CCCC(Nc3ccc(C(C)C)cc3)C2)s1 (centres undefined) | 21.9%
57 | CN(C)c1c(Cl)cccc1NC(=O)c1cc(C2CC2)[nH]n1 | 19.5%
58 | CCOC(=O)C1=C(COC(=O)c2ccc([N+](=O)[O-])s2)NC(=O)NC1C (centres undefined) | 21.7%
59 | CC1=NN(c2ccc(Cl)cc2)C(=O)C12Cc1ccccc1N1CCCCC12 (centres undefined) | 19.5%
60 | Cc1nc(N2CCCC(C)C2)c2cnn(-c3ccc(F)cc3)c2n1 (centres undefined) | 23.5%
61 | COc1ccc(C(=O)Nc2nc(-c3ccccc3)cs2)cc1 | 22.9%
62 | O=S(=O)(Nc1ccc(C(F)(F)F)cc1)c1cccc(Cl)c1 | 22.9%
63 | CN(C)C(=O)c1csc(-c2csc(NCC3CCC3)n2)c1 | 38.9%
64 | O=[N+]([O-])c1cnc(Nc2cccc(O)c2)c([N+](=O)[O-])c1 | 75.9% (active)
65 | c1ccc(-c2cc(-c3ccccc3)on2)cc1 | 46.9%
66 | C=CCNC(=S)NN=C1C=C(C)CC(C)(C)C1 | 103% (active)
67 | CN(Cc1csc(-c2cccs2)n1)c1ccc(-c2nccn2C)nn1 | 68.3% (active)
68 | Cc1c(C(=O)NCc2ccc(Cl)c(Cl)c2)sc(=O)n1Cc1ccc(F)cc1 | 17.9%
69 | CCC(Cc1c(I)cc(I)c(N)c1I)C(=O)O (centres undefined) | 84.2% (active)
70 | CC(C)N1CCN(Cc2ccc(C#CC(C)(C)O)s2)CC1CCO (centres undefined) | 77.8% (active)
71 | Cc1ccc(-c2noc(CSc3ncccn3)n2)cc1 | 42.6%
72 | O=C(Nc1ccccc1)Nc1ccc(Cl)c(Cl)c1 | 95.9% (active)
73 | CS(=O)(=O)NC(=O)c1ccc(Oc2ccc(F)cc2F)cc1 | 72.8% (active)
74 | CCc1ccc(OCc2ccccc2C(=O)Nc2ccc3nc(C)cc(N)c3c2)cc1 | 33.8%
75 | Cc1csc2nc(CNc3cccc(C#Cc4cccs4)c3)cc(=O)n12 | 60.6% (active)
76 | Cc1nn2c(NCCCN(C)C)cc(-c3ccccc3)nc2c1-c1ccccc1 | -0.28%
77 | CCC(C)NC(=O)c1cnc(N2CCN(c3ccccc3[N+](=O)[O-])CC2)nc1OC (centres undefined) | 2.36%
78 | CCCc1cc(NC)n2ncc(-c3ccccc3)c2n1 | -27.3%

Row | SMILES | inhibition
79 | COC(=O)c1c(C)oc2ccc(OCC(=O)c3ccc(F)cc3)cc12 | 87.5% (active)
80 | Cc1cc(NC(=O)C23CC4CC(CC(C4)C2)C3)n(-c2nc(C)c(C)c(=O)[nH]2)n1 | 14.6%
81 | FC(F)(F)c1cc(-c2ccco2)nc(NCC2CCCO2)n1 (centres undefined) | 28.3%
82 | CCOC(=O)c1c(NC(=O)c2c(F)c(F)c(F)c(F)c2F)sc2c1CCN(c1ccc(Cl)nc1)C2 | 61.8% (active)
83 | CN(Cc1ccc(Cl)s1)S(=O)(=O)c1ccc(Cl)cc1 | 73.6% (active)
84 | COc1ccccc1Cn1c(C(=O)N2CCN(C(=O)C(Cl)c3ccccc3)C(C)C2)cc2ccsc21 (centres undefined) | 35.9%
85 | C=CCN=c1scc(-c2ccc(OC(F)F)cc2)n1N=C(C)c1ccc2c(c1)OCCO2 | 87% (active)
86 | Cn1ccc(C(=O)NCCc2ccc(OCc3ccccc3)cc2)cc1=O | 65.2% (active)
87 | Cc1nc2cc(NC(=O)C3(C)CCc4c(C)c(O)c(C)c(C)c4O3)ccc2s1 (centres undefined) | 68.5% (active)
88 | CCOC(=O)c1ccc(N=Cc2c(O)[nH]c(=O)[nH]c2=O)cc1 | 73.1% (active)
89 | CCOc1ccccc1OCCOc1ccccc1 | 27.6%
90 | CCN=c1scc(-c2ccc(Br)s2)n1N=CC1CCCCC1 | 36%
91 | COc1ccc(C2N=C(c3ccccc3C)NO2)cc1O (centres undefined) | inactive
92 | Cc1cc(Br)ccc1NC(=O)c1ccc([N+](=O)[O-])o1 | 38.1%
93 | S=c1nc(NC2CC2)c2ccccc2[nH]1 | 85.5% (active)
94 | CCc1nc2c(c(=O)c3ccccc3n2C)c(=O)n1CCc1ccccc1 | -31.8%
95 | NC(Cc1ccc(Cl)cc1)c1csc(Nc2ccc(-c3ccccc3)nn2)n1 (centres undefined) | 91.2% (active)
96 | Cc1noc(C)c1C(=O)Nc1nc2cc(C(C)(C)C)ccc2o1 | 100% (active)
97 | Cc1nc(NCc2ccco2)c2c3c(sc2n1)CCCC3 | 59.1% (active)
98 | CCCCCC(C)NC(=O)c1ccc([N+](=O)[O-])s1 (centres undefined) | -12.6%
99 | c1ccc2c(c1)oc1c(N3CCCCCC3)ncnc12 | -12.7%
100 | Cc1cc(C)cc(Nc2ncc([N+](=O)[O-])cc2[N+](=O)[O-])c1 | 92.8% (active)
101 | CCCC[P+](CCCC)(CCCC)Cc1ccc(NC(=O)[C@@H](Cc2ccc3ccccc3c2)NC(=NC2CCCCC2)NC2CCCCC2)cc1 | 95.8% (active)
102 | O=C(c1cc(COc2ccc3c(c2)CCCC3)on1)N1CCN(C2CCCC2)C(=O)C1 | 69.3% (active)
103 | O=C(NC(c1ccccc1)c1ccc2ccccc2n1)C1CCN(Cc2ccc(Oc3ccccc3)cc2)CC1 (centres undefined) | 56.5% (active)
104 | O=C1CC(c2ccccc2)CC(=O)C1S(=O)c1ccc(Cl)cc1 (centres undefined) | 58.1% (active)

Reference: PubChem BioAssay AID1259343 (VanderVen Lab, College of Veterinary Medicine, Cornell …, 2017)
